Bioassay records as filed in PubChem.
KDM5B inh = Primary screen for KDM5B Histone Demethylases FDH-coupled qHTS; Potency, µM (highest dose often 57.7 µM), hits mostly inhibitors; hit rate 2.6% among 220,000; Lysine-specific demethylase 5B (Homo sapiens), Q9UGL1; AID 1347165, 2019; KDM5B demethylase, FDH-coupled NADH fluorescence (FDH is formaldehyde dehydrogenase); further: nearly all actives have a fitted effect of over 70% in size
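Measured: NADH fluorescence change, 30 min, RT. System: KDM5BΔAP 200 nM final, H3K4me3 peptide, α-KG, Fe(II), ascorbate, NAD⁺ plus FDH, pH 7.5 HEPES. Compounds: titrated, 10 min pre-incubation with enzyme.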
IP6K1 inh = Primary qHTS assay for small molecule inhibitors of Inositol hexaphosphate kinase 1 (IP6K1); Inositol hexakisphosphate kinase 1 (Homo sapiens), Q92551; IP6K1 kinase, ADP-Glo luminescence, 2 h; active compounds read low; activity change, % (series mostly up to about 58 µM); hit rate 0.81% among 140,000; in the data active means activity change below about -25%
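ADP-Glo luminescence measures ADP made by human IP6K1 during a 2 h RT reaction with ATP/IP6 (mix at 1.3 mM/130 uM); top library doses 57.5 and 19.1 uM final.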
IP6K1 conf = Confirmatory qHTS assay for small molecule inhibitors of Inositol hexaphosphate kinase 1 (IP6K1) | shares compounds with IP6K1 inh | recombinant IP6K1 kinase, ADP-Glo luminescence, 2 h | Potency, µM (titrated, usually from 49 µM), most hits filed as inhibitors | hit rate 13% among 1,200 | AID 1645852, 2021; further: nearly all actives have a fitted effect of over 65% in size
Hits are given with their value; n = inactive; u = inconclusive; x = no result given. In the library only some 2.8% were active in any assay of this set; here they are far more common. Unless noted, the call rests on the fitted dose curve; in most records, active means well fitted inhibition curve with a large enough effect; inconclusive means small, poorly fitted or top-dose-only effect; inactive means no such curve, though single readings can be large or run the other way.

SMILES	KDM5B inh	IP6K1 inh	IP6K1 conf
COc1ccccc1CNC(=O)c1ccc2c(c1)nc(C)n2-c1cccc(C)c1	n	-25.6	n
CN(Cc1cnccn1)c1ccc(-c2nc(CCCc3ccccc3)no2)cn1	u	n	x
Cc1nc2cc(NC(=O)c3ccc(F)c(F)c3)ccc2o1	n	x	x
COc1ccc(C(=O)Nc2ccc(-c3cc4ccccc4oc3=O)c(C)c2)cc1Br	u	-28	u
Cc1ccc(S(=O)(=O)c2cnc(SCC(=O)Nc3ccc4c(c3)OCCO4)[nH]c2=O)cc1	n	-30	u
N#Cc1ccc(-c2cnc3[nH]cc(NC(=O)c4cccnc4)c3c2)cc1	x	-27.7	u
Cc1nc(NC2CCCC2)ncc1C(=O)O	u	n	x
CCCCn1c(=O)c(C(=O)NCC(=O)OC)nc2cccnc21	x	n	x
Cc1ccc(-c2nnc3ccc(Nc4cccc(N(C)C)c4)nn23)nc1	u	-25.1	n
Cc1cccc(OCCCCn2c(C3CC(=O)N(c4ccc(C)cc4C)C3)nc3ccccc32)c1 (stereo not drawn)	u	-39.2	n
CCn1nc(C(=O)N(C)C2CCCc3ccccc32)c2ccccc2c1=O (stereo not drawn)	n	x	x
O=C(c1cc2ccccc2oc1=O)N(Cc1ccco1)Cc1ccco1	n	x	x
CCS(=O)(=O)c1ccc(Cc2ccc(S(=O)(=O)CC)cc2)cc1	n	x	x
N=c1c2c(-c3ccccc3)cn(Cc3ccccc3)c2ncn1CCCO	x	x	n
Cc1nn(-c2ccccc2)c2c1C(C(C)C)N(C1CN(C(=O)Cc3cccc(Cl)c3)C1)C2=O (stereo not drawn)	x	n	x
Brc1ccc2nc(SCCOc3ccccc3)[nH]c2c1	n	-32	u
CCn1c(CO)nnc1C1CC(NC(=O)c2cccc3c2OCCO3)C1 (stereo not drawn)	u	-25	n
Cn1c(=O)c2[nH]c(-c3ccc(S(=O)(=O)O)cc3)nc2n(C)c1=O	x	x	n
CCC(C)NC(=O)N1CC(Oc2ccccc2-c2nc(-c3ccccc3)no2)C1 (stereo not drawn)	n	n	x
CC(C)(C)c1nc2c3cc[nH]c(=O)c3c3cc(F)ccc3c2[nH]1	x	x	n
CN(C)c1ccc(CN2CCNc3cc(Nc4cccnc4)ncc3C2)cc1	n	n	x
O=C(C1CCCC1)N1CCc2nc(C3CC3)nc(-c3ccc(O)cc3)c2CC1	x	n	x
CCCCCCCC(=O)NCCCNC(=O)CCCCCCC	n	x	x
Cc1ccccc1-c1cnc2[nH]cc(CC(=O)NCc3cccnc3)c2c1	u	n	x
Cc1ccc(-c2cc3c(nc2-c2ccccc2)nc(C(=O)NCCN(C)C)n3C)cc1	n	n	x
SMILES	KDM5B inh	IP6K1 inh	IP6K1 conf
CC(=O)NC1CCN(c2nc3ncccc3o2)C1 (stereo not drawn)	x	n	x
CN(C)CCNC(=O)c1nc2nc(-c3ccccc3)c(-c3cccc(Cl)c3)cc2n1C	n	n	x
NC(=O)NCC(=O)N[C@H]1CC[C@H](Nc2nccc(-c3ccncc3)n2)C1	u	n	x
COc1ccc(C2CC(=O)Nc3ccsc32)cc1 (stereo not drawn)	n	x	x
CCCc1nnc(NC(=O)c2nc(S(=O)(=O)Cc3ccc(C)cc3)ncc2Cl)s1	u	-33	u
Cc1ccoc1C(=O)N1C[C@@H](CO)[C@H](c2ccccn2)C1	n	-40.3	n
Cc1ccc(NC(=O)c2cnn3c(C(F)F)cc(-c4ccccc4)nc23)c(C)c1	n	-50	n
CS(=O)(=O)N1CCc2cc(C(=O)NCCc3ccccc3)ccc21	n	n	x
Cn1nnnc1Sc1ncnc2scc(-c3ccc(Br)cc3)c12	x	x	n
Cc1ccc(C(=O)NCCCN2CCCC2)cc1	n	x	x
CC(C)c1ccc(S(=O)(=O)c2cnc(SCC(=O)Nc3ccc4c(c3)OCCO4)[nH]c2=O)cc1	n	n	x
CCOc1cccc(-c2nc3ccccc3c(=O)o2)c1	n	-29	u
Cc1ccc(CNC(=O)Nc2cc(C(=O)NCc3cccc(F)c3)ccc2N2CCCC2)cc1	u	n	x
CC(=O)c1cccc(NC(=O)Cn2ccn3nc(-c4ccc(F)cc4)c(CO)c3c2=O)c1	n	-29.6	n
Cc1ccc(C)c(-c2nn(CC(=O)Nc3ccccc3)c(=O)c3c2CCCC3)c1	n	x	x
Cc1cc(OCC(=O)OCC(=O)c2ccc3c(c2)CCC3)ccc1Cl	n	x	x
Cc1ccccc1Cn1cc(CCC(=O)NCc2cccc(Br)c2)c2ccccc21	u	-29	n
CC(C)Cc1ccc(-c2cnc(CCC(=O)Nc3nccs3)o2)cc1	n	x	x
O=[S+]([O-])(c1cccs1)N1CCN(c2nc3ncccc3o2)CC1	n	n	x
COc1cccc2cc(S(=O)(=O)c3ccccc3F)c(=O)oc12	n	x	x
O=C(c1cccnc1)N1CCC(OC2CCN(Cc3cccnc3)CC2)CC1	n	n	x
O=C(NCc1ccc(F)cc1)c1cc2n(n1)CC(c1ccc3c(c1)OCO3)OC2 (stereo not drawn)	u	n	x
O=C1NC[C@@H](CCC(=O)N2CCN(c3ccccn3)CC2)N2C[C@@H](NCc3ccc(CO)o3)C[C@@H]12	u	n	x
Cc1ccc(C(=NC(=O)c2cccs2)c2ccccc2)cc1	n	x	x
O=C(c1nc(-c2ccc(Cl)nc2)c2cnccn12)N1CCN(c2ncccn2)CC1	u	n	x
SMILES	KDM5B inh	IP6K1 inh	IP6K1 conf
Cc1cc(C)n(CCC(=O)N2CCCC(c3nnnn3-c3ccccc3)C2)n1 (stereo not drawn)	x	n	x
CN1C(=O)C(c2ccccc2)CC12CCN(C(=O)C1CCC1)CC2 (stereo not drawn)	n	n	x
Cc1ccc(NC(=O)NCc2c(-n3cccc3)sc3c2CCCC3)c(Cl)c1	n	-27	n
O=C(CCC(=O)OCc1ccccc1Cl)Nc1ccc2c(c1)oc1ccccc12	n	x	x
Fc1cccc(-n2nc(C3CCOCC3)nc2CNC2CC2)c1	n	n	x
CCn1cc(C(=O)N[C@@H]2CN(c3ncccn3)C[C@H]2CO)cn1	u	n	x
COc1ncccc1-c1nc(-c2c(C)noc2C)cc2c1cc(-c1ccccc1)n2C	n	n	x
CC(=O)c1cccc(NC(=O)Cn2ccn3nc(-c4ccccc4)c(CO)c3c2=O)c1	n	n	x
Cn1nc(-c2ccc(C(F)(F)F)cc2)nc2c(=O)n(C)c(=O)nc1-2	x	-41	u
COc1cccc(NC(=O)C2CCCN(S(=O)(=O)c3ccc4[nH]c(=O)ccc4c3)C2)c1 (stereo not drawn)	n	-33	n
CN(C)c1ccc(CN2CCC(c3nc4ccncc4[nH]3)C2)cc1 (stereo not drawn)	n	n	x
Cc1nn(CC(=O)NC(c2ccccc2)C2CC2)c(=O)c2ccccc12 (stereo not drawn)	n	x	x
C/C=C(\C)C(=O)O[C@H]1[C@@H](O[C@]2(COC(=O)CC(C)C)O[C@H](COC(=O)C(C)C)[C@@H](OC(C)=O)[C@@H]2O)O[C@H](COC(C)=O)[C@@H](O)[C@@H]1O	x	-38	u
Cc1ccc(-c2cc(C(F)(F)F)c(C#N)c(SCC(=O)O)n2)cc1	u	-35	n
O=C(NC1CC1)C1CCN(CCCc2nc3ccccc3o2)CC1	n	x	x
CC1=C(C(=O)Nc2ccc(Cl)cc2)C(c2ccncc2)n2ncc(C(=O)Nc3ccccc3)c2N1 (stereo not drawn)	n	x	x
